Source: PubChem BioAssay (NCATS)
Records with an inconclusive call do not appear. Active and inactive are the calls of the source. Calls come from the whole dose curve; as a rule, active = well fitted inhibition curve with a large enough effect; inconclusive = small, poorly fitted or top-dose-only effect; inactive = flat fitted curve, though single readings scatter.

Assays:
[1] = qHTS profiling for inhibitors of Plasmodium falciparum proliferation (AID 504749); note: nearly all actives have a fitted effect of over 60% in size;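 for activity, negative = inhibition: 0% = DMSO vehicle and full inhibition = artemisinin control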; details: P. falciparum in erythrocytes, SYBR Green DNA, 72 h
Procedure, shortened: (§1)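 P. falciparum-infected erythrocytes (0.3% parasitemia, 2.5% hematocrit) incubated with compound 72 h at 37 C, 5% CO2. Parasite DNA detected by SYBR Green after lysis, overnight at room temperature; normalised to 0.29 uM artemisinin and DMSO.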

3D7 = assay: as above; details: P. falciparum in erythrocytes, SYBR Green DNA, 72 h; series mostly up to 28.7 µM
Procedure, shortened: as §1

7G8 = assay: as above; details: P. falciparum in erythrocytes, SYBR Green DNA, 72 h; series mostly up to 28.7 µM
Procedure, shortened: as §1

AA1029 = assay: as above; details: P. falciparum in erythrocytes, SYBR Green DNA, 72 h; series mostly up to 28.7 µM
Procedure, shortened: as §1

AS120 = assay: as above; details: P. falciparum in erythrocytes, SYBR Green DNA, 72 h; series mostly up to 28.7 µM
Procedure, shortened: as §1

ATS189 = assay: as above; details: P. falciparum in erythrocytes, SYBR Green DNA, 72 h; series mostly up to 28.7 µM
Procedure, shortened: as §1

ATS95 = assay: as above; details: P. falciparum in erythrocytes, SYBR Green DNA, 72 h; series mostly up to 28.7 µM
Procedure, shortened: as §1

C2A = assay: as above; details: P. falciparum in erythrocytes, SYBR Green DNA, 72 h; series mostly up to 28.7 µM
Procedure, shortened: as §1

CP185 = assay: as above; details: P. falciparum in erythrocytes, SYBR Green DNA, 72 h; series mostly up to 28.7 µM
Procedure, shortened: as §1

CP191 = assay: as above; details: P. falciparum in erythrocytes, SYBR Green DNA, 72 h; series mostly up to 28.7 µM
Procedure, shortened: as §1

CP192 = assay: as above; details: P. falciparum in erythrocytes, SYBR Green DNA, 72 h; series mostly up to 28.7 µM
Procedure, shortened: as §1

CP194 = assay: as above; details: P. falciparum in erythrocytes, SYBR Green DNA, 72 h; series mostly up to 28.7 µM
Procedure, shortened: as §1

CP201 = assay: as above; details: P. falciparum in erythrocytes, SYBR Green DNA, 72 h; series mostly up to 28.7 µM
Procedure, shortened: as §1

CP203 = assay: as above; details: P. falciparum in erythrocytes, SYBR Green DNA, 72 h; series mostly up to 28.7 µM
Procedure, shortened: as §1

CP211 = assay: as above; details: P. falciparum in erythrocytes, SYBR Green DNA, 72 h; series mostly up to 28.7 µM
Procedure, shortened: as §1

CP217 = assay: as above; details: P. falciparum in erythrocytes, SYBR Green DNA, 72 h; series mostly up to 28.7 µM
Procedure, shortened: as §1

CP237 = assay: as above; details: P. falciparum in erythrocytes, SYBR Green DNA, 72 h; series mostly up to 28.7 µM
Procedure, shortened: as §1

CP238 = assay: as above; details: P. falciparum in erythrocytes, SYBR Green DNA, 72 h; series mostly up to 28.7 µM
Procedure, shortened: as §1

CP215 = assay: as above; details: P. falciparum in erythrocytes, SYBR Green DNA, 72 h; series mostly up to 28.7 µM
Procedure, shortened: as §1

[2] = at 28.7 µM (top of the series), parasite line A
[3] = at 28.7 µM (top of the series), parasite line B
[4] = at 12.8 µM (top of the series), parasite line A
[5] = at 12.8 µM (top of the series), parasite line B
Potency is the fitted concentration of half-maximal effect.

CCc1oc2ccccc2c1C(=O)c1cc(Br)c(O)c(Br)c1
inactive: activity, negative = inhibition [1, 2] -3.41% | activity, negative = inhibition [1, 3] -11.9% | Potency (3D7) | Potency (7G8) | Potency (AA1029) | Potency (AS120) | Potency (ATS189) | Potency (ATS95) | Potency (C2A) | Potency (CP185) | Potency (CP191) | Potency (CP192) | Potency (CP194) | Potency (CP201) | Potency (CP203) | Potency (CP211) | Potency (CP217) | Potency (CP237) | Potency (CP238)

CC(C)(C)NC[C@H](O)COc1cccc2c1CCCC2=O
inactive: activity, negative = inhibition [1, 4] 5.04% | activity, negative = inhibition [1, 5] 7.33% | Potency (3D7) | Potency (7G8) | Potency (AA1029) | Potency (AS120) | Potency (ATS189) | Potency (ATS95) | Potency (C2A) | Potency (CP185) | Potency (CP191) | Potency (CP192) | Potency (CP194) | Potency (CP201) | Potency (CP203) | Potency (CP211) | Potency (CP217) | Potency (CP237) | Potency (CP238)

Cc1ncc(CO)c(C=O)c1O
inactive: activity, negative = inhibition [1, 2] 0.609% | activity, negative = inhibition [1, 3] 9.9% | Potency (3D7) | Potency (7G8) | Potency (AA1029) | Potency (AS120) | Potency (ATS189) | Potency (ATS95) | Potency (C2A) | Potency (CP185) | Potency (CP191) | Potency (CP217) | Potency (CP237) | Potency (CP238)

C/C=C/c1ccc(O)c(OC)c1
inactive: activity, negative = inhibition [1, 2] 3.92% | activity, negative = inhibition [1, 3] -10.3% | Potency (3D7) | Potency (AA1029) | Potency (AS120) | Potency (ATS189) | Potency (ATS95) | Potency (C2A) | Potency (CP185) | Potency (CP191) | Potency (CP192) | Potency (CP194) | Potency (CP201) | Potency (CP203) | Potency (CP211) | Potency (CP217) | Potency (CP237) | Potency (CP238)
active: Potency (7G8) 10 µM

CC[C@H](c1ccc(O)cc1)[C@@H](CC)c1ccc(O)cc1
inactive: activity, negative = inhibition [1, 4] -8.43% | activity, negative = inhibition [1, 5] 3.18% | Potency (3D7) | Potency (7G8) | Potency (AA1029) | Potency (AS120) | Potency (ATS189) | Potency (ATS95) | Potency (C2A) | Potency (CP185) | Potency (CP191) | Potency (CP192) | Potency (CP194) | Potency (CP201) | Potency (CP203) | Potency (CP215) | Potency (CP217) | Potency (CP237) | Potency (CP238)

N#CCC(=O)NN
inactive: activity, negative = inhibition [1, 2] 10.6% | activity, negative = inhibition [1, 3] 7.8% | Potency (3D7) | Potency (7G8) | Potency (AA1029) | Potency (AS120) | Potency (ATS189) | Potency (ATS95) | Potency (C2A) | Potency (CP185) | Potency (CP191) | Potency (CP192) | Potency (CP194) | Potency (CP201) | Potency (CP203) | Potency (CP211) | Potency (CP217) | Potency (CP237) | Potency (CP238)

CNCCCCOc1ccccc1Cc1ccccc1
inactive: activity, negative = inhibition [1, 2] -10.8% | activity, negative = inhibition [1, 3] -10.9% | Potency (3D7) | Potency (CP192)
active: Potency (7G8) 6.31 µM | Potency (AA1029) 5.01 µM | Potency (CP203) 4.26 µM | Potency (CP238) 8.91 µM

O=C(Nc1ccc([N+](=O)[O-])cc1)Nc1ccc([N+](=O)[O-])cc1
inactive: activity, negative = inhibition [1, 2] 3.88% | activity, negative = inhibition [1, 3] -6.66% | Potency (AA1029) | Potency (AS120) | Potency (ATS189) | Potency (ATS95) | Potency (C2A) | Potency (CP185) | Potency (CP191) | Potency (CP192) | Potency (CP194) | Potency (CP201) | Potency (CP203) | Potency (CP211) | Potency (CP217) | Potency (CP238)
active: Potency (3D7) 7.08 µM | Potency (7G8) 1.41 µM | Potency (CP237) 3.98 µM

CNCCc1ccccn1
inactive: activity, negative = inhibition [1, 4] 6.01% | activity, negative = inhibition [1, 5] 8.04% | Potency (3D7) | Potency (7G8) | Potency (AA1029) | Potency (AS120) | Potency (ATS189) | Potency (ATS95) | Potency (C2A) | Potency (CP185) | Potency (CP191) | Potency (CP192) | Potency (CP194) | Potency (CP203) | Potency (CP211) | Potency (CP215) | Potency (CP217) | Potency (CP237) | Potency (CP238)

CN1CCN(c2cc3c(cc2F)c(=O)c(C(=O)O)cn3-c2ccc(F)cc2)CC1
inactive: activity, negative = inhibition [1, 2] -21.3% | activity, negative = inhibition [1, 3] -17.5% | Potency (3D7) | Potency (7G8) | Potency (AA1029) | Potency (ATS189) | Potency (ATS95) | Potency (C2A) | Potency (CP185) | Potency (CP191) | Potency (CP192) | Potency (CP201) | Potency (CP203) | Potency (CP211) | Potency (CP217) | Potency (CP238)

O=C(O)C1(C(=O)O)CCC1.[NH2-].[NH2-].[Pt+2]
active: Potency (7G8) 14.1 µM
inactive: activity, negative = inhibition [1, 2] -5.41% | activity, negative = inhibition [1, 3] -0.756% | Potency (3D7) | Potency (AA1029) | Potency (AS120) | Potency (ATS189) | Potency (ATS95) | Potency (C2A) | Potency (CP185) | Potency (CP191) | Potency (CP192) | Potency (CP194) | Potency (CP201) | Potency (CP203) | Potency (CP211) | Potency (CP215) | Potency (CP217) | Potency (CP238)

CCOc1ccc(NC(C)=O)cc1
inactive: activity, negative = inhibition [1, 2] -9.23% | activity, negative = inhibition [1, 3] 8.77% | Potency (3D7) | Potency (7G8) | Potency (AA1029) | Potency (AS120) | Potency (ATS189) | Potency (ATS95) | Potency (C2A) | Potency (CP185) | Potency (CP191) | Potency (CP192) | Potency (CP194) | Potency (CP201) | Potency (CP203) | Potency (CP211) | Potency (CP217) | Potency (CP237) | Potency (CP238)

COc1cc(C)nc(-n2nc(C)cc2OC)n1
inactive: activity, negative = inhibition [1, 4] 3.73% | activity, negative = inhibition [1, 5] -3.99% | Potency (3D7) | Potency (7G8) | Potency (AA1029) | Potency (AS120) | Potency (ATS189) | Potency (ATS95) | Potency (C2A) | Potency (CP185) | Potency (CP191) | Potency (CP194) | Potency (CP201) | Potency (CP203) | Potency (CP211) | Potency (CP215) | Potency (CP217) | Potency (CP237) | Potency (CP238)
